Results taken from PubChem BioAssay (NCI).
This is part of a sample that, as a whole, favours compounds with a hit. Of some 79,000 tested, about 15% had one in any assay. A number with no mark means an inactive call. The source made the active and inactive calls. Cut-off read from the data, not from the text of the source: active = growth inhibition above about 70%; inactive = the rest.

What was measured:
[1] = NCI Yeast Anticancer Drug Screen. Data for the rad52 strain (AID 147);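 note: 0% = growth of vehicle-treated control cultures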; conditions: S. cerevisiae rad52 mutant growth inhibition, active compounds read high
In short: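 The repair-mutant yeast strain was incubated with compounds, then growth was read and inhibition derived relative to vehicle.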

[2] = NCI Yeast Anticancer Drug Screen. Data for the wt1 strain (AID 149);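 note: 0% = growth of vehicle-treated wt1 cultures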; conditions: S. cerevisiae wt1 strain (SPY 50644) growth inhibition, active compounds read high
In short: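 Measured: growth of wt1 yeast under compound versus vehicle treatment, reported as inhibition.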

[3] = NCI Yeast Anticancer Drug Screen. Data for the rad50EPP+ strain (AID 151);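 note: 0% = growth of vehicle-treated control cultures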; conditions: S. cerevisiae rad50 mutant strain, active compounds read high
In short: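 Vehicle-normalised growth inhibition; rad50EPP+ yeast strain, altered in DNA damage repair, compound-treated.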

[4] = NCI Yeast Anticancer Drug Screen. Data for the mgt1 strain (AID 153); conditions: S. cerevisiae mgt1 mutant growth inhibition, active compounds read high
In short: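 Vehicle-normalized growth inhibition is determined in mgt1 yeast, a strain selected for a defined alteration in DNA repair or cell cycle control.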

[5] = NCI Yeast Anticancer Drug Screen. Data for the rad50 strain (AID 155);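 note: 0% = growth of vehicle-only cultures of the same strain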; conditions: S. cerevisiae rad50 strain growth inhibition, active compounds read high
In short: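 Growth of the mutant yeast was measured after compound exposure and referenced to vehicle-treated cultures.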

[6] = NCI Yeast Anticancer Drug Screen. Data for the mec2-1 strain (AID 157); conditions: S. cerevisiae mec2-1 strain, active compounds read high
In short: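 Mutant yeast (mec2-1) grown with compound; growth inhibition relative to vehicle control reported.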

[7] = NCI Yeast Anticancer Drug Screen. Data for the rad14 strain (AID 159);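 note: 0% = growth of vehicle-treated control cultures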; conditions: S. cerevisiae rad14 strain growth inhibition, active compounds read high
In short: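 Here, inhibition of yeast growth was measured after compound exposure, using a strain with a genetic defect in DNA damage repair and vehicle-treated cultures as the reference.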

[8] = NCI Yeast Anticancer Drug Screen. Data for the sgs1 mgt1 strain (AID 161);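 note: 0% = growth of cultures given vehicle only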; conditions: S. cerevisiae sgs1 mgt1 strain, active compounds read high
In short: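 Percent growth inhibition was derived by comparing compound-exposed mutant yeast with vehicle-exposed cultures. The strain carries alterations in DNA damage repair.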

[9] = NCI Yeast Anticancer Drug Screen. Data for the CLN2oe strain (AID 163);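 note: 0% = growth of vehicle-only control cultures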; conditions: S. cerevisiae CLN2oe strain, active compounds read high
In short: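 Compounds are applied to yeast harbouring a defined cell-cycle control change; reduced growth compared with vehicle-treated controls gives the value.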

[10] = NCI Yeast Anticancer Drug Screen. Data for the cln2 rad14 strain (AID 165);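 note: 0% = growth equal to vehicle treated cultures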; conditions: S. cerevisiae cln2 rad14 strain, active compounds read high
In short: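 Readout is yeast growth inhibition versus vehicle-treated controls, using a strain with cln2 and rad14 alterations exposed to compound.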

[11] = NCI Yeast Anticancer Drug Screen. Data for the bub3 strain (AID 167); conditions: S. cerevisiae bub3 mutant strain, active compounds read high
In short: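 Whole-cell yeast assay. The mutant strain was incubated with compounds, and growth inhibition was determined by comparison with vehicle-treated cells.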

[12] = NCI Yeast Anticancer Drug Screen. Data for the wt2 strain (AID 169);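 note: 0% = growth of vehicle-treated yeast cultures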; conditions: S. cerevisiae wt2 strain growth inhibition, active compounds read high
In short: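 Against vehicle-treated controls, the growth of yeast exposed to each compound was compared, and the inhibition was recorded.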

[13] = NCI Yeast Anticancer Drug Screen. Data for the sgs1 strain (AID 173);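 note: 0% = growth of vehicle-only control cultures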; conditions: S. cerevisiae sgs1 mutant, active compounds read high
In short: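 Each compound was added to cultures of the altered yeast strain. Growth was recorded, and inhibition was derived by comparison with vehicle controls.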

[14] = NCI Yeast Anticancer Drug Screen. Data for the mlh1 rad18 strain (AID 175); conditions: S. cerevisiae mlh1 rad18 strain growth inhibition, active compounds read high
In short: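 Genetically defined yeast (DNA repair-deficient) exposed to compounds; growth inhibition determined relative to vehicle.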

[15] = NCI Yeast Anticancer Drug Screen. Data for the rad18 strain (AID 177); conditions: S. cerevisiae rad18 mutant growth inhibition, active compounds read high
In short: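 Vehicle-treated cultures served as the baseline for scoring compound-induced growth inhibition in DNA-repair-mutant yeast.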

[16] = at 5.0 µM (retest, dose inferred, filed as 0.5)
[17] = at 50.0 µM (retest, dose inferred, filed as 5.0)

Compound: CC(=O)/C=C/c1cc([N+](=O)[O-])ccc1O
- growth inhibition ([1]; at 1.2 µM): -47%
- growth inhibition ([1]; at 3.7 µM): -33%
- growth inhibition ([1]; at 11.0 µM): -9%
- growth inhibition ([1]; at 33.0 µM): 79% (active)
- growth inhibition ([1]; at 100.0 µM): 97% (active)
- growth inhibition ([2]; at 1.2 µM): -12%
- growth inhibition ([2]; at 3.7 µM): -33%
- growth inhibition ([2]; at 11.0 µM): -2%
- growth inhibition ([2]; at 33.0 µM): 66%
- growth inhibition ([2]; at 100.0 µM): 97% (active)
- growth inhibition ([3]; at 1.2 µM): -27%
- growth inhibition ([3]; at 3.7 µM): -4%
- growth inhibition ([3]; at 11.0 µM): 30%
- growth inhibition ([3]; at 33.0 µM): 78% (active)
- growth inhibition ([3]; at 100.0 µM): 95% (active)
- growth inhibition ([4]; at 1.2 µM): -1%
- growth inhibition ([4]; at 3.7 µM): 2%
- growth inhibition ([4]; at 11.0 µM): -2%
- growth inhibition ([4]; at 33.0 µM): 94% (active)
- growth inhibition ([4]; at 100.0 µM): 97% (active)
- growth inhibition ([5]; at 1.2 µM): -22%
- growth inhibition ([5]; at 3.7 µM): -20%
- growth inhibition [5, 16]: 7%
- growth inhibition ([5]; at 11.0 µM): -5%
- growth inhibition ([5]; at 33.0 µM): 83% (active)
- growth inhibition [5, 17]: 85% (active)
- growth inhibition ([5]; at 50.0 µM): 86% (active)
- growth inhibition ([5]; at 100.0 µM): 97% (active)
- growth inhibition ([6]; at 1.2 µM): -5%
- growth inhibition ([6]; at 3.7 µM): -25%
- growth inhibition [6, 16]: 0%
- growth inhibition ([6]; at 11.0 µM): 29%
- growth inhibition ([6]; at 33.0 µM): 96% (active)
- growth inhibition [6, 17]: 89% (active)
- growth inhibition ([6]; at 50.0 µM): 90.5% (active)
- growth inhibition ([6]; at 100.0 µM): 99% (active)
- growth inhibition ([7]; at 1.2 µM): -30%
- growth inhibition ([7]; at 3.7 µM): -22%
- growth inhibition ([7]; at 11.0 µM): 9%
- growth inhibition ([7]; at 33.0 µM): 97% (active)
- growth inhibition ([7]; at 100.0 µM): 98% (active)
- growth inhibition [8, 16]: 12%
- growth inhibition [8, 17]: 87% (active)
- growth inhibition ([8]; at 50.0 µM): 88.9% (active)
- growth inhibition ([9]; at 1.2 µM): -5%
- growth inhibition ([9]; at 3.7 µM): 3%
- growth inhibition ([9]; at 11.0 µM): 23%
- growth inhibition ([9]; at 33.0 µM): 86% (active)
- growth inhibition ([9]; at 100.0 µM): 98% (active)
- growth inhibition [10, 16]: 36%
- growth inhibition [10, 17]: 87% (active)
- growth inhibition ([10]; at 50.0 µM): 46.5%
- growth inhibition ([11]; at 1.2 µM): -28%
- growth inhibition ([11]; at 3.7 µM): -18%
- growth inhibition [11, 16]: 21%
- growth inhibition ([11]; at 11.0 µM): 11%
- growth inhibition ([11]; at 33.0 µM): 95% (active)
- growth inhibition [11, 17]: 92% (active)
- growth inhibition ([11]; at 50.0 µM): 49.7%
- growth inhibition ([11]; at 100.0 µM): 98% (active)
- growth inhibition ([12]; at 1.2 µM): -31%
- growth inhibition ([12]; at 3.7 µM): -32%
- growth inhibition ([12]; at 11.0 µM): -23%
- growth inhibition ([12]; at 33.0 µM): 76% (active)
- growth inhibition ([12]; at 100.0 µM): 98% (active)
- growth inhibition ([13]; at 1.2 µM): -28%
- growth inhibition ([13]; at 3.7 µM): -24%
- growth inhibition ([13]; at 11.0 µM): 9%
- growth inhibition ([13]; at 33.0 µM): 94% (active)
- growth inhibition ([13]; at 100.0 µM): 98% (active)
- growth inhibition [14, 16]: 24%
- growth inhibition [14, 17]: 97% (active)
- growth inhibition ([14]; at 50.0 µM): 85.1% (active)
- growth inhibition ([15]; at 1.2 µM): -51%
- growth inhibition ([15]; at 3.7 µM): -47%
- growth inhibition ([15]; at 11.0 µM): -23%
- growth inhibition ([15]; at 33.0 µM): 74% (active)
- growth inhibition ([15]; at 100.0 µM): 97% (active)

Compound: CCCCCCC=C(C(=O)OCC)C(=O)OCC
- growth inhibition ([1]; at 1.2 µM): -2%
- growth inhibition ([1]; at 3.7 µM): 0%
- growth inhibition ([1]; at 11.0 µM): -1%
- growth inhibition ([1]; at 33.0 µM): 2%
- growth inhibition ([1]; at 100.0 µM): 23%
- growth inhibition ([2]; at 1.2 µM): -2%
- growth inhibition ([2]; at 3.7 µM): -3%
- growth inhibition ([2]; at 11.0 µM): -6%
- growth inhibition ([2]; at 33.0 µM): -7%
- growth inhibition ([2]; at 100.0 µM): 4%
- growth inhibition ([3]; at 1.2 µM): -1%
- growth inhibition ([3]; at 3.7 µM): 4%
- growth inhibition ([3]; at 11.0 µM): 7%
- growth inhibition ([3]; at 33.0 µM): 14%
- growth inhibition ([3]; at 100.0 µM): 24%
- growth inhibition ([4]; at 1.2 µM): -1%
- growth inhibition ([4]; at 3.7 µM): -3%
- growth inhibition ([4]; at 11.0 µM): 0%
- growth inhibition ([4]; at 33.0 µM): -5%
- growth inhibition ([4]; at 100.0 µM): 13%
- growth inhibition ([5]; at 1.2 µM): -2%
- growth inhibition ([5]; at 3.7 µM): -3%
- growth inhibition [5, 16]: -18%
- growth inhibition ([5]; at 11.0 µM): -3%
- growth inhibition ([5]; at 33.0 µM): -5%
- growth inhibition [5, 17]: 11%
- growth inhibition ([5]; at 50.0 µM): -8.3%
- growth inhibition ([5]; at 100.0 µM): 22%
- growth inhibition ([6]; at 1.2 µM): -1%
- growth inhibition ([6]; at 3.7 µM): 1%
- growth inhibition [6, 16]: -8%
- growth inhibition ([6]; at 11.0 µM): -2%
- growth inhibition ([6]; at 33.0 µM): 5%
- growth inhibition [6, 17]: 46%
- growth inhibition ([6]; at 50.0 µM): 38%
- growth inhibition ([6]; at 100.0 µM): 22%
- growth inhibition ([7]; at 1.2 µM): -3%
- growth inhibition ([7]; at 3.7 µM): -4%
- growth inhibition ([7]; at 11.0 µM): -2%
- growth inhibition ([7]; at 33.0 µM): 2%
- growth inhibition ([7]; at 100.0 µM): 13%
- growth inhibition [8, 16]: -11%
- growth inhibition [8, 17]: 68%
- growth inhibition ([8]; at 50.0 µM): 42%
- growth inhibition ([9]; at 1.2 µM): -4%
- growth inhibition ([9]; at 3.7 µM): -4%
- growth inhibition ([9]; at 11.0 µM): -8%
- growth inhibition ([9]; at 33.0 µM): -10%
- growth inhibition ([9]; at 100.0 µM): 3%
- growth inhibition [10, 16]: -13%
- growth inhibition [10, 17]: 19%
- growth inhibition ([10]; at 50.0 µM): 18.1%
- growth inhibition ([11]; at 1.2 µM): 0%
- growth inhibition ([11]; at 3.7 µM): 0%
- growth inhibition [11, 16]: -6%
- growth inhibition ([11]; at 11.0 µM): -1%
- growth inhibition ([11]; at 33.0 µM): 1%
- growth inhibition [11, 17]: 18%
- growth inhibition ([11]; at 50.0 µM): 63%
- growth inhibition ([11]; at 100.0 µM): 17%
